SMILES strings stand for the structures.

In this experiment the target is AMP-activated protein kinase, AMPK (Homo sapiens) (UniProt P54646+O43741+P54619+Q9UGJ0+Q9Y478+Q13131+Q9UGI9). Kind of experiment: AMP-dependent Kinase enzyme assay. An in vitro enzyme assay that detects ADP turnover that is directly proportional to AMPK activity. This uses naive AMPK that is activated during the assay with MK-8722. The arrangement: scale not given: direction of the effect not stated beside the values. It is filed as functional. The conditions noted are these: 30 µM.
As for `CNC(=O)c1sc(C(NC(=O)c2ccccc2)C2CC2)nc1C` (stereo unspecified), the Percent Effect was -1.61%.
For `O=C(Nc1ccccn1)c1ccc(F)c(S(=O)(=O)NC2CC2)c1` the value was 1.7%; for `O=C(c1cccnc1O)N1CCC2(CCCO2)CC1`, 0.948%; for `CN1CCCC(c2nccnc2-c2cccc(C(F)(F)F)c2)C1` (stereo unspecified), 26.4%.
In the case of `CN(Cc1cc[nH]n1)C(=O)c1ccc2c(c1)nc(N1CC[C@H](O)C1)n2C`, the Percent Effect was 19.9%.
As for `COc1ccc(CN(C)C(=O)CN2CC(n3cccn3)C2)cc1F`, the figure is -4.28%; as for `Cc1nn(C)cc1C(=O)N1CCCn2nc(CN3CC[C@H](F)C3)cc2C1`, 2.32%.
As for `O=C(NCc1ccc(N2CCSCC2)cc1)NCc1cc[nH]n1`, the figure is -0.457%; as for `Cc1cc(C2CCCN(CC(=O)N3CCCc4ccccc43)C2)n[nH]1` (stereo unspecified), -5.06%.
As for `Cc1cc(C(=O)NCCN2CCCCCC2)nn1C(C)(C)C`, the figure is 4.2%.
With `COc1cccc(F)c1CN1CCC(c2nc(C)cc(C)n2)C1` (stereo unspecified), the Percent Effect is 1.72%.
As for `Cc1ncsc1CCN(C)Cc1ccc(Br)o1`, the figure is -1.27%; as for `NC1CCCN(Cc2cccc(C(F)(F)F)c2)C1=O` (stereo unspecified), -0.911%; as for `Cc1cc(N2CCC3(CCCN(CCO)C3=O)C2)nc(C)c1C#N` (stereo unspecified), 14.2%.
As for `CC(C)c1noc(OCC(=O)N2CCCCC2C)n1` (stereo unspecified), the Percent Effect is -1.04%.
For the compound `NC(=O)NC1CCN(Cc2ccccc2OCC(F)(F)F)CC1`, the Percent Effect was -5.97%.
As for `CCn1cc(S(=O)(=O)Nc2ccc3[nH]c(C4CCC4)nc3c2)cn1`, the Percent Effect worked out at 2.5%.
Take `COc1ccc(C)c(NC(=O)NCc2ncnn2C)c1`: the Percent Effect was -3.74%.
As for `Cc1cc(C)nc(N2CC[C@H](Oc3ccccc3F)[C@@H](O)CC2)n1`, the Percent Effect was found to be 21.5%.
In the case of `Cc1ccc(C(=O)NC2CCN(C(C)C)C2)c(=O)[nH]1` (stereo unspecified), the Percent Effect was -2.69%.
For `CC(C(N)=O)N1CCN(c2ncc(Cl)cn2)CC1` (stereo unspecified) the value was -1.99%.
